Data: PubChem BioAssay (EPA / NIEHS)
Inconclusive results are not listed. A structure can be active in one record and inactive in another. The source made the active and inactive calls. How the source made its calls, unless noted: active means hit-call score of the fitted dose curve at least 0.9, where 1 is the maximum; inactive means score below 0.9.

Legend:
[1] = biological target: human Peroxisome Proliferator-activated Receptor delta (PPARd), PPARD (gene 5467) (UniProt Q03181); test: ATG_PPARd_TRANS: Attagene TRANS-FACTORIAL HepG2 Assay for human Peroxisome Proliferator-activated Receptor delta (PPARd) (AID 2283002; active means hit-call score of the fitted dose curve at least 0.9, where 1 is the maximum)
Method in brief: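 Multiplexed trans-activation format: HepG2 liver cells expressing exogenous NR-Gal4 chimeras and GAL4-UAS reporters were exposed for 24 h. Reporter mRNA was detected by RT-PCR with capillary electrophoresis fluorescence; activity fitted as gain of signal relative to DMSO.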

[2] = read-out: Intercellular Adhesion Molecule 1 (ICAM1), ICAM1 (gene 3383); test: BSK_3C_ICAM1: BioMAP Diversity Plus: 3C Assay for Intercellular Adhesion Molecule 1 (ICAM1) Biomarker Activity (AID 2283003); details: primary human endothelial cells (HUVEC); actives raise or lower the signal
Method in brief: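 Primary human umbilical vein endothelial cells in the BioMAP 3C system were exposed to chemicals for 24 h, then ICAM-1 was quantified by ELISA. Activity was fitted bidirectionally against the DMSO negative control baseline.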

[3] = BSK_3C_Proliferation: Cell Proliferation Assessment in the BioMAP Diversity Plus: 3C Assay (AID 2283006); details: primary human endothelial cells (HUVEC);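 on AC50: potency may reflect either rise or fall in cell number versus DMSO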
Method in brief: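 Human umbilical vein endothelial cells were grown sub-confluent and exposed to chemical for 48 h, then fixed with 10% TCA and stained with 0.1% sulforhodamine B; absorbance at 560 nm gave relative cell number, fitted bidirectionally against DMSO baseline.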

[4] = biological target: Peroxisome proliferator-activated receptor gamma (Homo sapiens) (UniProt P37231); test: ATG_PPARg_TRANS: Attagene TRANS-FACTORIAL HepG2 Assay for human Peroxisome Proliferator-activated Receptor-gamma (PPARg) (AID 2283007; active means hit-call score of the fitted dose curve at least 0.9, where 1 is the maximum)
Method in brief: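 Liver-derived HepG2 cells expressing an exogenous NR-Gal4 chimera alongside GAL4-UAS reporter genes; 24 h exposure. Fluorescence of reporter RT-PCR products, separated by capillary electrophoresis, gives mRNA induction relative to DMSO.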

[5] = biological target: human RAR-related Orphan Receptor gamma (RORg), RORC (gene 6097) (UniProt P51449); test: ATG_RORg_TRANS: Attagene TRANS-FACTORIAL HepG2 Assay for human RAR-related Orphan Receptor gamma (RORg) (AID 2283011; active means hit-call score of the fitted dose curve at least 0.9, where 1 is the maximum)
Method in brief: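 Readout: reporter transcript induction (RT-PCR, fluorescent primer extension, capillary electrophoresis) after 24 h compound exposure of transiently transfected HepG2 cells carrying a RORg-Gal4 chimera and GAL4-UAS reporters; DMSO served as baseline, with increasing signal fitted.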

[6] = biological target: Retinoic acid receptor RXR-alpha (Homo sapiens) (UniProt P19793); test: ATG_RXRa_TRANS: Attagene TRANS-FACTORIAL HepG2 Assay for human Retinoid X Receptor alpha (RXRa) (AID 2283012; active means hit-call score of the fitted dose curve at least 0.9, where 1 is the maximum)
Method in brief: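 HepG2 cells transiently transfected with multiplexed GAL4-UAS reporter units and chimeric NR-GAL4 fusions, dosed 24 h. Reporter mRNA measured by RT-PCR, FAM labelling, HpaI digestion and capillary electrophoresis; gain-of-signal fitted relative to DMSO baseline.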

[7] = biological target: human Thyroid Receptor alpha (THRa1), THRA (gene 7067) (UniProt P10827); test: ATG_THRa1_TRANS: Attagene TRANS-FACTORIAL HepG2 Assay for human Thyroid Receptor alpha (THRa1) (AID 2283014; active means hit-call score of the fitted dose curve at least 0.9, where 1 is the maximum)
Method in brief: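 HepG2 cells transiently transfected with multiplexed GAL4-UAS reporter units for exogenous chimeric THRa1-Gal4; reporter mRNA measured 24 h after dosing by RT-PCR, 6-FAM labelling, HpaI digestion and capillary electrophoresis. Gain-of-signal fitted versus DMSO baseline.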

[8] = read-out: E-selectin (Homo sapiens) (UniProt P16581); test: BSK_3C_Eselectin: BioMAP Diversity Plus: 3C Assay for Eselectin Biomarker Activity (AID 2283015); details: primary human endothelial cells (HUVEC); actives raise or lower the signal;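 further: cell surface E-selectin protein quantified by ELISA 24 h after dosing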
Method in brief: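 Primary human umbilical vein endothelial cells (3C system) were dosed with chemical and cell-surface E-selectin measured by ELISA 24 h later. Bidirectional curve fitting used DMSO as negative control and baseline.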

[9] = read-out: Interleukin-1 alpha (IL1a), IL1A (gene 3552); test: BSK_BE3C_IL1a: BioMAP Diversity Plus: BE3C Assay for Interleukin-1 alpha (IL1a) Biomarker Activity (AID 2283016); details: primary human bronchial epithelial cells; actives raise or lower the signal
Method in brief: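 Human primary bronchial epithelial cells (BE3C system) were dosed with compound and IL-1a measured by ELISA 24 h later. Activity was fitted bidirectionally against DMSO baseline; cytotoxicity was tracked in parallel cultures by SRB total-protein staining.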

[10] = read-out: Monocyte Chemoattractant Protein-1 (MCP1), CCL2 (gene 6347); test: BSK_3C_MCP1: BioMAP Diversity Plus: 3C Assay for Monocyte Chemoattractant Protein-1 (MCP1) Biomarker Activity (AID 2283017); details: primary human endothelial cells (HUVEC); actives raise or lower the signal
Method in brief: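 Primary human umbilical vein endothelial cells (3C system) were exposed to test chemical for 24 h, after which MCP-1 was quantified by ELISA. Activity was fitted bidirectionally against DMSO as negative control and baseline.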

[11] = read-out: Monocyte Chemoattractant Protein-1 (MCP1), CCL2 (gene 6347); test: BSK_4H_MCP1: BioMAP Diversity Plus: 4H Assay for Monocyte Chemoattractant Protein-1 (MCP1) Biomarker Activity (AID 2283018); details: primary human endothelial cells (HUVEC); actives raise or lower the signal
Method in brief: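 Human umbilical vein endothelial cells (4H system) dosed with chemical; MCP-1 measured by ELISA 24 h after dosing. Bidirectional curve fitting against DMSO negative control as baseline; parallel SRB total-protein staining tracks overt cytotoxicity.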

[12] = read-out: Human Leukocyte Antigen - DR isotype (HLADR), HLA-DRA (gene 3122); test: BSK_3C_HLADR: BioMAP Diversity Plus: 3C Assay for Human Leukocyte Antigen - DR isotype (HLADR) Biomarker Activity (AID 2283019); details: primary human endothelial cells (HUVEC); actives raise or lower the signal
Method in brief: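 Primary human umbilical vein endothelial cells (3C system) were dosed with compound and cell-surface HLA-DR was quantified by ELISA at 24 h. Activity was fitted bidirectionally against DMSO as negative control and baseline.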

[13] = read-out: Interleukin-8 (IL8), CXCL8 (gene 3576); test: BSK_3C_IL8: BioMAP Diversity Plus: 3C Assay for Interleukin-8 (IL8) Biomarker Activity (AID 2283020); details: primary human endothelial cells (HUVEC); actives raise or lower the signal
Method in brief: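 Primary human umbilical vein endothelial cells (3C system) were exposed to test chemical for 24 h, then IL-8 was quantified by ELISA. Responses were fitted bidirectionally against DMSO vehicle as baseline.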

[14] = read-out: Monokine induced gamma interferon (MIG), CXCL9 (gene 4283); test: BSK_3C_MIG: BioMAP Diversity Plus: 3C Assay for Monokine induced gamma interferon (MIG) Biomarker Activity (AID 2283021); details: primary human endothelial cells (HUVEC); actives raise or lower the signal
Method in brief: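 Primary human umbilical vein endothelial cells in the 3C system were exposed to chemical for 24 h, after which MIG was quantified by ELISA. Activity was fitted bidirectionally against DMSO as negative control and baseline.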

[15] = biological target: human Vitamin D Receptor (VDR), VDR (gene 7421) (UniProt P11473); test: ATG_VDR_TRANS: Attagene TRANS-FACTORIAL HepG2 Assay for human Vitamin D Receptor (VDR) (AID 2283022; active means hit-call score of the fitted dose curve at least 0.9, where 1 is the maximum)
Method in brief: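 HepG2 cells were transiently transfected with multiple GAL4-UAS reporter units, so signal reflects exogenous chimeric receptor-Gal4 activity. After 24 h compound exposure, reporter mRNA was measured by RT-PCR, fluorescent labelling and capillary electrophoresis, fitted for gain of signal versus DMSO.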

[16] = BSK_3C_SRB: Viability Assessment in the BioMAP Diversity Plus: 3C Assay (AID 2283023); details: primary human endothelial cells (HUVEC);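 further: fitted both ways against DMSO so a hit may be signal rise or drop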
Method in brief: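 Primary human umbilical vein endothelial cells in the 3C system were read 24 h after compound dosing. Total protein was stained with 0.1% sulforhodamine B after 10% TCA fixation and read at 560 nm, with bidirectional fitting against DMSO as baseline.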

[17] = biological target: Nuclear receptor subfamily 1 group I member 2 (Homo sapiens) (UniProt O75469); test: ATG_PXR_TRANS: Attagene TRANS-FACTORIAL HepG2 Assay for human Pregnane X Receptor (PXR) (AID 2283008; active means hit-call score of the fitted dose curve at least 0.9, where 1 is the maximum)
Method in brief: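 HepG2 cells transiently transfected with GAL4-UAS reporter units and PXR-Gal4 chimera, exposed 24 h. Reporter mRNA quantified by RT-PCR, fluorescent labelling, HpaI digestion and capillary electrophoresis; gain of signal vs DMSO.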

[18] = biological target: human Retinoic Acid Receptor gamma (RARg), RARG (gene 5916) (UniProt P13631); test: ATG_RARg_TRANS: Attagene TRANS-FACTORIAL HepG2 Assay for human Retinoic Acid Receptor gamma (RARg) (AID 2283009; active means hit-call score of the fitted dose curve at least 0.9, where 1 is the maximum;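 on AC50: AC50 is for reporter induction above DMSO meaning RARg activation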)
Method in brief: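 HepG2 cells transiently transfected with multiplexed reporter units expressing chimeric RARg-GAL4 and GAL4-UAS-driven reporters; 24 h compound exposure. Reporter mRNA quantified by RT-PCR with fluorescent labelling and capillary electrophoresis; gain-of-signal fitted relative to DMSO baseline.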

[19] = biological target: human Retinoid X Receptor beta (RXRb), RXRB (gene 6257) (UniProt P28702); test: ATG_RXRb_TRANS: Attagene TRANS-FACTORIAL HepG2 Assay for human Retinoid X Receptor beta (RXRb) (AID 2283013; active means hit-call score of the fitted dose curve at least 0.9, where 1 is the maximum)
Method in brief: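 HepG2 cells transiently transfected with multiplexed reporter units driven by GAL4-UAS and exogenous chimeric NR-Gal4 proteins; treated 24 h. Reporter mRNA measured by RT-PCR, 6-FAM labelling and capillary electrophoresis; gain-of-signal fitted versus DMSO baseline.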

[20] = biological target: human RAR-related Orphan Receptor beta (RORb), RORB (gene 6096) (UniProt Q92753); test: ATG_RORb_TRANS: Attagene TRANS-FACTORIAL HepG2 Assay for human RAR-related Orphan Receptor beta (RORb) (AID 2283010; active means hit-call score of the fitted dose curve at least 0.9, where 1 is the maximum)
Method in brief: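 HepG2 cells were transiently transfected with multiplexed GAL4-UAS reporter units expressing chimeric nuclear receptor–GAL4 proteins, then dosed for 24 h. Reporter mRNA was quantified by RT-PCR with fluorescent labelling and capillary electrophoresis; gain of signal was fitted relative to DMSO.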

Measured: AC50

human RAR-related Orphan Receptor gamma (RORg), RORC (gene 6097), sequence (P51449 whole entry, looked up, the tested form may be a part): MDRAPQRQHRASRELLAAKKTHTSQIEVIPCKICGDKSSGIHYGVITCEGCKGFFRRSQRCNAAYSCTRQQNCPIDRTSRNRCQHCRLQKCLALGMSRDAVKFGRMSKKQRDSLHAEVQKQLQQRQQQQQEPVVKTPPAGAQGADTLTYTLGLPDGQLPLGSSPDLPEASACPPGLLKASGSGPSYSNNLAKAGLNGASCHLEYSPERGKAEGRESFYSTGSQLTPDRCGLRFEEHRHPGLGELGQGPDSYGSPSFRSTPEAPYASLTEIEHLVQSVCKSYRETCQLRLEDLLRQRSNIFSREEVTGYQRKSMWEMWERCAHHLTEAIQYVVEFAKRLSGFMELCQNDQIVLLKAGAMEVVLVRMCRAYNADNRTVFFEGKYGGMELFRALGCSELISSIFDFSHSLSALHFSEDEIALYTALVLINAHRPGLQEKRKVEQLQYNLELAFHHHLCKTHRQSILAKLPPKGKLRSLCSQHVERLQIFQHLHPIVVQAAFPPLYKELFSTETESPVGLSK
E-selectin (Homo sapiens), sequence (P16581 whole entry, looked up): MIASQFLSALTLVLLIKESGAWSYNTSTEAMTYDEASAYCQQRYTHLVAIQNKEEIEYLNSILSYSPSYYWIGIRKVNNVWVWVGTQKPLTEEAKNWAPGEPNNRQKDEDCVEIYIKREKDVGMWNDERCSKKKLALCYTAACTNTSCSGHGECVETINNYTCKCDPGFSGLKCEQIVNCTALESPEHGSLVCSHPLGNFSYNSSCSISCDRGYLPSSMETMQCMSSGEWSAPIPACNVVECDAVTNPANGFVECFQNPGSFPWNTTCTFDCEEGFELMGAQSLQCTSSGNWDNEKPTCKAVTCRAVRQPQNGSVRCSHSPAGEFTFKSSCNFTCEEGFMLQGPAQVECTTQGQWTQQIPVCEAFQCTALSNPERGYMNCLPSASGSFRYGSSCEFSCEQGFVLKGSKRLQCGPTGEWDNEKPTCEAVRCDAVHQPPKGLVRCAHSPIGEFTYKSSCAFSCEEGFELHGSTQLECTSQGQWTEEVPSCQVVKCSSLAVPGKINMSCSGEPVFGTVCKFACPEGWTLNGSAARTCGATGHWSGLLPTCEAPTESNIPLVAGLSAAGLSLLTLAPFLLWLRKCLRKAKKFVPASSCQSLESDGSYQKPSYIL
human Peroxisome Proliferator-activated Receptor delta (PPARd), PPARD (gene 5467), sequence (Q03181 whole entry, looked up, the tested form may be a part): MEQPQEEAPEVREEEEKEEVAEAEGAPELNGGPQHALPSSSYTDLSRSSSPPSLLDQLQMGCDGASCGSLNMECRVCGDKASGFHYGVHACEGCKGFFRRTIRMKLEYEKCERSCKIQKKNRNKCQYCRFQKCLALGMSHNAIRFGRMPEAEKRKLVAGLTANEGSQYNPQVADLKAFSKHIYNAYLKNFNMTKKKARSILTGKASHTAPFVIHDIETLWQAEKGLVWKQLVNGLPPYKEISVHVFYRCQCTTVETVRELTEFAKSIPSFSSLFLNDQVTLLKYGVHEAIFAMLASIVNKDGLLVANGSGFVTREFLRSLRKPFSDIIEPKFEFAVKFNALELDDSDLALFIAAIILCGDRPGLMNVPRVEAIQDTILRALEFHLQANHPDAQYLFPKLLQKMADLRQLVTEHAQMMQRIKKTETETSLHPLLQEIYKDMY
human Thyroid Receptor alpha (THRa1), THRA (gene 7067), sequence (P10827 whole entry, looked up, the tested form may be a part): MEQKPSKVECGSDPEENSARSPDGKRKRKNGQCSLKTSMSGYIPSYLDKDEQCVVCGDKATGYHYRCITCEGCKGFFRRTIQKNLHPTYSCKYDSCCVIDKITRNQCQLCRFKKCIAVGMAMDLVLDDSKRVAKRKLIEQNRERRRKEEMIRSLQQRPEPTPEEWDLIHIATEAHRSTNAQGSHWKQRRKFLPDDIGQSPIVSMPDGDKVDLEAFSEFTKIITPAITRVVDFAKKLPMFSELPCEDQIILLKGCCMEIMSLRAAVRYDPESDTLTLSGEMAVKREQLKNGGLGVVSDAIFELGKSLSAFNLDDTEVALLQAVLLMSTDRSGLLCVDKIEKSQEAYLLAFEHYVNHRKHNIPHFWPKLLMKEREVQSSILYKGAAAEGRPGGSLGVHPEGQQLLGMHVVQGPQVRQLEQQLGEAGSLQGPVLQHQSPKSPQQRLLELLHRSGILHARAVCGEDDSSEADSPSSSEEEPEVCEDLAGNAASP
human Retinoic Acid Receptor gamma (RARg), RARG (gene 5916), sequence (P13631 whole entry, looked up, the tested form may be a part): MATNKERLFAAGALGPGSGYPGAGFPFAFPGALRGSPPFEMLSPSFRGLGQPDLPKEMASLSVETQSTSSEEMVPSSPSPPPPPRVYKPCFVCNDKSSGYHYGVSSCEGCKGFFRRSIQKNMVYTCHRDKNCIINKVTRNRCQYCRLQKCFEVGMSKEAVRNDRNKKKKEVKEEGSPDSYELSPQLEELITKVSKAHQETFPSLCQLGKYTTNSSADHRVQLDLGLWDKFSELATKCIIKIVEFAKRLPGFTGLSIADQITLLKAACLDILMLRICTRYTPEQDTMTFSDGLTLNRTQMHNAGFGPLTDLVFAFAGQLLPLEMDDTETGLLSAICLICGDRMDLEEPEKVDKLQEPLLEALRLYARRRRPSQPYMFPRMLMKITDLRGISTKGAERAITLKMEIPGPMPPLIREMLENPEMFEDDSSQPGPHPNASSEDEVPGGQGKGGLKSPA
Retinoic acid receptor RXR-alpha (Homo sapiens), sequence (P19793 whole entry, looked up, the tested form may be a part): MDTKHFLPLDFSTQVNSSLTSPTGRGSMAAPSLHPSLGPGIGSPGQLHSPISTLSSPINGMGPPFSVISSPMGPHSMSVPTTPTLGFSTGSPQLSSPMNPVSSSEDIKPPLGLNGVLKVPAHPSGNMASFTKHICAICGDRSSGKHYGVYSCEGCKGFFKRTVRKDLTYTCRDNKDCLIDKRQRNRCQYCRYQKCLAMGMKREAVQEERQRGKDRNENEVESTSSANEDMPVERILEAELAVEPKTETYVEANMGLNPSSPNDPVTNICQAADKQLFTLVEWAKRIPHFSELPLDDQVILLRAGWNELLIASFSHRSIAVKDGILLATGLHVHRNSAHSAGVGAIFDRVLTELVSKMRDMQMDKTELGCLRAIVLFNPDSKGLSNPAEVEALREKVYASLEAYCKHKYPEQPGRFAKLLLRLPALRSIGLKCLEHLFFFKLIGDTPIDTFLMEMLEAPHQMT
Peroxisome proliferator-activated receptor gamma (Homo sapiens), sequence (P37231 whole entry, looked up, the tested form may be a part): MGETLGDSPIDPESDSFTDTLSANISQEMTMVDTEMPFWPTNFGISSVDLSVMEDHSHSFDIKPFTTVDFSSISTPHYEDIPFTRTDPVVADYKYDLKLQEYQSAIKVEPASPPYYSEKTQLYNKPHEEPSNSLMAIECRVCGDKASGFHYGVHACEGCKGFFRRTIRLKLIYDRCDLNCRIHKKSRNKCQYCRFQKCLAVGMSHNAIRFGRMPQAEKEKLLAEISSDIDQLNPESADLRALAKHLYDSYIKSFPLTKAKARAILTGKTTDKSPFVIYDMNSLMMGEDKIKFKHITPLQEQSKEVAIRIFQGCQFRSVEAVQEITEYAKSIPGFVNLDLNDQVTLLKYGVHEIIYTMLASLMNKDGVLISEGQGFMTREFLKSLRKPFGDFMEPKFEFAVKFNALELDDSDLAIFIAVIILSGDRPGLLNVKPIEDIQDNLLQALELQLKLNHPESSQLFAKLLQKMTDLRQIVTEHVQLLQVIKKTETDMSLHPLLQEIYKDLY
human Retinoid X Receptor beta (RXRb), RXRB (gene 6257), sequence (P28702 whole entry, looked up, the tested form may be a part): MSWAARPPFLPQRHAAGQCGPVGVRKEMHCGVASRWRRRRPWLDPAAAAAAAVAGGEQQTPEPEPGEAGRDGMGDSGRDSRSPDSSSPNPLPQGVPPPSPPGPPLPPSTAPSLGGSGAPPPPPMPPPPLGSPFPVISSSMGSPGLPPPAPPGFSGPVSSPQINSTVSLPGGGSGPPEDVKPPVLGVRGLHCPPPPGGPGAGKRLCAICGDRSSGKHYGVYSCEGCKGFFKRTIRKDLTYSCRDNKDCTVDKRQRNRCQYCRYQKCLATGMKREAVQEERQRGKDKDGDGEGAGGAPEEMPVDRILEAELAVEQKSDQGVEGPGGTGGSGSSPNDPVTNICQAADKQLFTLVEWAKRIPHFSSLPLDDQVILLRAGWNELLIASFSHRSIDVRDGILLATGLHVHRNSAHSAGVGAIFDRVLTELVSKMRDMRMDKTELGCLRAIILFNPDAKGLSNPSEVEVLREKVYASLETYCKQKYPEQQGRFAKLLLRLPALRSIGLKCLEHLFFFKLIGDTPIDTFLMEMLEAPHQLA
human Vitamin D Receptor (VDR), VDR (gene 7421), sequence (P11473 whole entry, looked up, the tested form may be a part): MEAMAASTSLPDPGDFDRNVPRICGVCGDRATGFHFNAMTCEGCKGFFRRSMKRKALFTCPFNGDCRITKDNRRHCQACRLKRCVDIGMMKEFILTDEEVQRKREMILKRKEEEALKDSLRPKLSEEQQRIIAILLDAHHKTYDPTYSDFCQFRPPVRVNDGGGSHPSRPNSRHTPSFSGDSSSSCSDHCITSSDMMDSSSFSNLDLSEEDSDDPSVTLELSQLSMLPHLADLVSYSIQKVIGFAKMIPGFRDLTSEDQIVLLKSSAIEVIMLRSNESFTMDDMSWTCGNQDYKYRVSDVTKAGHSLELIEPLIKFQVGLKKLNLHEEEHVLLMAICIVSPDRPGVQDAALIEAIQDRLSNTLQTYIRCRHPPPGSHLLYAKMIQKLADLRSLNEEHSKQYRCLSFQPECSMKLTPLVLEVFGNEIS
Nuclear receptor subfamily 1 group I member 2 (Homo sapiens), sequence (O75469 whole entry, looked up, the tested form may be a part): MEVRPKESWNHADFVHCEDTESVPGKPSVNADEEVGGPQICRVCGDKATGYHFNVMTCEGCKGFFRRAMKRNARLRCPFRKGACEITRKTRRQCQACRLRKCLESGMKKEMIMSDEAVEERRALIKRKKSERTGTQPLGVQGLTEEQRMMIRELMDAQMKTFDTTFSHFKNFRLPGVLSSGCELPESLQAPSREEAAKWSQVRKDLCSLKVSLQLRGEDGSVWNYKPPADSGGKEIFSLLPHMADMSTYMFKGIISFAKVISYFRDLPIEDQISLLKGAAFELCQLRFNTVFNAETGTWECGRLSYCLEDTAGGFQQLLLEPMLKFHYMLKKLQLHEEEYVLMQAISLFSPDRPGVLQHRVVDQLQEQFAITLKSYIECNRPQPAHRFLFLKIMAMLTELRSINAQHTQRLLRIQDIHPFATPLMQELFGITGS

NC(=O)C(F)(F)C(F)(F)F
inactive: [1] | [2] | [3] | [4] | [5] | [6] | [7] | [8] | [9] | [10] | [11] | [12] | [13] | [14] | [15] | [16]

CCCCOCCOP(=O)(OCCOCCCC)OCCOCCCC
active: [4] 58.7 µM | [19] 24.8 µM | [10] 3.97 µM | [12] 12.8 µM
inactive: [1] | [2] | [3] | [17] | [18] | [5] | [19] | [8] | [9] | [11] | [13] | [14] | [15] | [16]

O=C(O)C=CC(F)(C(F)(F)F)C(F)(F)F
inactive: [1] | [2] | [3] | [4] | [18] | [20] | [6] | [7] | [8] | [9] | [10] | [11] | [12] | [13] | [14] | [15] | [16]

Cc1c([N+](=O)[O-])cc2c(c1[N+](=O)[O-])C(C)(C)CC2(C)C
inactive: [1] | [2] | [4] | [7] | [8] | [9] | [10] | [11] | [14] | [15] | [16]
active: [3] 2.4 µM | [17] 0.862 µM | [18] 2.08 µM | [6] 8.24 µM | [19] 1.37 µM | [12] 11.9 µM | [13] 2.03 µM

Cc1ccc2c(c1N)C(=O)c1ccccc1C2=O
active: [17] 2.89 µM | [12] 15 µM | [16] 4.25 µM
inactive: [1] | [2] | [3] | [4] | [6] | [19] | [7] | [8] | [9] | [10] | [11] | [13] | [14]

Nc1ccc([N+](=O)[O-])cc1Cl
inactive: [1] | [2] | [3] | [4] | [17] | [6] | [19] | [8] | [9] | [10] | [11] | [12] | [13] | [14] | [15] | [16]

COP(=O)(O)OC
inactive: [1] | [2] | [3] | [4] | [18] | [5] | [7] | [8] | [9] | [10] | [11] | [12] | [13] | [14] | [16]
